According to PubChem BioAssay (NCI):
“And” between values parts separate entries of the source, which are not always exact repeats. Equal values may be shown once. About 83,000 compounds went through this panel and 20% of them were active in at least one assay; those are over-represented in the sample as a whole.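 For each line, cells grew in 96-well plates with the test compound present at a single concentration for 48 hours.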 The source made the active and inactive calls. The calls were made as follows: active = growth percent below 10; inactive = the rest.

Tests used:
Assay in all cases: NCI-60 one-dose screen, 48 h (100 = growth as untreated, 0 = no growth, -100 = all killed)
[1] = tested on: DU-145 prostate; settings: 10 µM unless noted
[2] = tested on: K-562 leukemia; settings: 10 µM
[3] = tested on: MALME-3M melanoma; settings: 10 µM
[4] = tested on: MDA-MB-231 breast; settings: 10 µM
[5] = tested on: RXF 393 renal; settings: 10 µM unless noted
[6] = tested on: SF-268 CNS; settings: 10 µM
[7] = tested on: SF-295 CNS; settings: 10 µM
[8] = tested on: UACC-257 melanoma; settings: 10 µM
[9] = tested on: M14 melanoma; settings: 10 µM
[10] = tested on: SF-539 CNS; settings: 10 µM

SMILES	growth [1]	growth [2]	growth [3]	growth [4]	growth [5]	growth [6]	growth [7]	growth [8]	growth [9]	growth [10]
CN1CCN(CCCN2c3ccccc3Sc3ccc(C(F)(F)F)cc32)CC1	70.4% (inactive)	-11.9% (active)	-10.5% (active)	52.7% (inactive)	37% (inactive)	63.5% (inactive)	42.9% (inactive)	-59.5% (active)	-74% (active)	–
NNc1c2ccccc2nc2ccccc12	66% (inactive)	49.2% (inactive)	62.5% (inactive)	65.2% (inactive)	72.8% (inactive)	50.1% (inactive)	–	34.9% (inactive)	66.4% (inactive)	42.8% (inactive)
CCCCCC(C)c1ccc(O)c(C)c1 (configuration not stated)	103% (inactive)	90.6% (inactive)	–	–	113% (inactive)	98.3% (inactive)	95.5% (inactive)	99.3% (inactive)	97.7% (inactive)	103% (inactive)
O=C(O)COc1ccc(OCC(=O)O)cc1	5.6% (active)	20% (inactive)	21.3% (inactive)	27.8% (inactive)	24.7% (inactive)	14.2% (inactive)	-9.53% (active)	–	20.7% (inactive)	-0.842% (active)
O=C(/C=C/c1cccnc1)c1ccccc1	105% (inactive)	28.9% (inactive)	94.2% (inactive)	116% (inactive)	112% (inactive)	100% (inactive)	112% (inactive)	93.5% (inactive)	88.6% (inactive)	96.2% (inactive)
Oc1ccc(N=Nc2ccccn2)c(O)c1	24.5% (inactive)	–	36.1% (inactive)	35.7% (inactive)	43.4% (inactive)	20.6% (inactive)	20% (inactive)	3.09% (active)	-6.58% (active)	13.1% (inactive)
O=C(C(=Cc1ccccc1)C(=O)c1ccccc1)c1ccccc1	61.3% (inactive) and 102% (inactive)	35.5% (inactive) and 93.8% (inactive)	88.4% (inactive) and 108% (inactive)	70.5% (inactive) and 74.8% (inactive)	66.5% (inactive) and 98.8% (inactive)	58.5% (inactive) and 83.3% (inactive)	65.4% (inactive) and 97.7% (inactive)	73% (inactive) and 83.7% (inactive)	47.5% (inactive)	72.9% (inactive) and 96.9% (inactive)
COc1ccc(CC(=O)c2ccc(O)cc2O)cc1	138% (inactive)	98.7% (inactive)	128% (inactive)	117% (inactive)	144% (inactive)	132% (inactive)	113% (inactive)	119% (inactive)	103% (inactive)	99.3% (inactive)
Cc1nc(N=C(N)N)nc2ccc3ccccc3c12	5.58% (active)	-4.93% (active)	-37.8% (active)	-0.868% (active)	4.87% (active)	-25.4% (active)	1.84% (active)	-9.97% (active)	4.95% (active)	4.58% (active)
O=C1C=CC(=CC=C2C=CN(CCCCCCCCCCCO)C=C2)C=C1	44.3% (inactive)	24.7% (inactive)	41.6% (inactive)	–	69.2% (inactive)	–	45.3% (inactive)	4% (active)	45.4% (inactive)	41.4% (inactive)
COC(=O)C1=COC(C)C2C[n+]3ccc4c([nH]c5ccccc54)c3CC12 (configuration not stated)	112% (inactive) and 108% (inactive)	93.7% (inactive) and 85.2% (inactive)	105% (inactive) and 93.8% (inactive)	101% (inactive) and 73.2% (inactive)	112% (inactive)	99.1% (inactive) and 96.2% (inactive)	102% (inactive) and 90.8% (inactive)	106% (inactive) and 95.1% (inactive)	107% (inactive) and 94% (inactive)	105% (inactive)
Nc1c2ccccc2nc2ccccc12	16.3% (inactive) and 40.9% (inactive)	1.31% (active) and 11.9% (inactive) and 27% (inactive)	5.23% (active) and 42% (inactive) and 34% (inactive)	25.2% (inactive) and 40.1% (inactive) and 35.4% (inactive)	8.02% (active) and -6.66% (active) and 44.2% (inactive)	24.2% (inactive) and 47.3% (inactive)	-24.9% (active) and 25.7% (inactive) and 49.5% (inactive)	-31.3% (active) and 25.4% (inactive) and 53.5% (inactive)	7.24% (active) and 34.6% (inactive) and 42.3% (inactive)	21.7% (inactive) and 23.4% (inactive) and 29.2% (inactive)
